The values below come from PubChem BioAssay (EPA / NIEHS).

By AC50 is commonly meant the concentration at which the activity in the assay is half-maximal.

Active and inactive are the calls of the source. Rule for the calls: active = hit-call score of the fitted dose curve at least 0.9, where 1 is the maximum; inactive = score below 0.9.

The nature of the assay: BSK_LPS_PGE2: BioMAP Diversity Plus: LPS Assay for Prostaglandin E2 (PGE2) Biomarker Activity (AID 2283082). The note with it: primary human HUVEC with PBMC; actives raise or lower the signal. The method, then: BSK_LPS is a cell-based, multiplexed-readout assay that uses umbilical vein endothelium and peripheral blood mononuclear cells, a human vascular primary cell co-culture, with measurements taken at 24 hours after chemical dosing in a 96-well plate.BSK_LPS_PGE2 is an assay component measured in the BSK_LPS assay. It measures PGE2 antibody related to regulation of gene expression using ELISA technology.Data from the assay component BSK_LPS_PGE2 was analyzed into 1 assay endpoint. This assay endpoint, BSK_LPS_PGE2, was analyzed with bidirectional fitting relative to DMSO as the negative control and baseline of activity. Using a type of binding reporter, gain or loss-of-signal activity can be used to understand changes in the signaling as they relate to the gene PTGER2. Furthermore, this assay endpoint can be referred to as a primary readout, because this assay has produced multiple assay endpoints where this one serves a signaling function. To generalize the intended target to other relatable targets, this assay endpoint is annotated to the gpcr intended target family, where the subfamily is rhodopsin-like receptor.
The levels of cell surface (or secreted, indicated by the prefix "s") biomarker endpoints were measured by ELISA. Overt cytotoxicity to cells in confluent adherent cultures (all systems other than the BT system) was assessed by measuring total protein levels using sulforhodamine B (SRB) staining in parallel cultures at the time of biomarker measurements, indicated as SRB endpoints. For proliferation assays for adherent cell types, individual cell types are cultured at sub-confluence and relative cell numbers quantified by SRB staining at time points optimized for each system (48 h: 3C and CASM3C systems; 72 h: BT and HDF3CGF systems; 96 h: SAg system). SRB was performed by staining cells with 0.1% SRB after fixation with 10% TCA and reading wells at 560 nm.Viability and proliferation of PBMC (T cells) was quantified by Alamar Blue reduction for the SAg and BT systems. For PBMC viability (referred to as PBMC Cytotoxicity within the assay endpoint names), cells were plated (75,000/well in a 96-well plate) and then chemical samples added for 1 h before addition of activators, SEB and TSST-1 (20 ng/mL final concentration each). Cells were incubated for 90 h. Then, Alamar Blue (20 uL/well) (Invitrogen, Cat DAL1100) was added for 6 h, and the plates were read with a fluorescence microplate reader at 546/580 nm (excitation/emission). For PBMC proliferation, cells were plated and activated as above but incubated for only 16 h prior to addition of Alamar Blue. Plates were read after 6 h.
Regarding `Nc1nc(N)c2nc(CNc3ccc(C(=O)N[C@@H](CCC(=O)O)C(=O)O)cc3)cnc2n1`, the outcome was inactive.

Regarding `Cc1ccc(N(C)C)cc1`, the outcome was inactive.

Consider `O=C(O)CCCCC(=O)O`, for which the result was inactive.

Turning to `COc1ccc(S(=O)(=O)N2C(=O)[C@@](c3ccccc3OC)(N3C[C@H](O)C[C@H]3C(=O)N(C)C)c3cc(Cl)ccc32)c(OC)c1`, the result was inactive.

For the molecule `CCCCCCCC=O`, the outcome was inactive.

In the case of `Clc1cc(Cl)c(Cl)cc1Cl`, the result was inactive.

For the molecule `FC(F)(F)C(F)(F)C(F)(F)C(F)(F)C(F)(F)C(F)(F)CCI`, the result was inactive.

On to `CC(C)(C)c1cc(O)c(C(C)(C)C)cc1O`, for which the AC50 is 9.44 µM (active).

On to `Oc1ccc2ccccc2c1N=Nc1ccccc1`, for which the concentration at half-maximal activity (AC50) is 2.4 µM (active).

As for `C1CCC(SSC2CCCCC2)CC1`, the outcome was inactive.

As to `c1cc(-c2ccncc2)ccn1`, the result was inactive.

Turning to `CCCCCC(=O)O`, the result was inactive.

As to `CCCCCCCCCCO`, the result was inactive.

On to `CCCCCCCCCCC`, for which the outcome was inactive.

Consider `CC1(C)NC(=O)NC1=O`, for which the result was inactive.

For the molecule `C=CCc1ccc(O)c(OC)c1`, the half-maximal activity concentration (AC50) is 0.542 µM (active).

As to `CCCCCCCCCCCC(=O)OC`, the outcome was inactive.

Turning to `Nc1ccccc1N`, the AC50 was 10.9 µM (active).

Regarding `CCCCc1ccc2c(n1)[C@@H](c1ccc(OC)cc1C[C@H](C)C(=O)O)[C@H](C(=O)O)[C@H]2c1ccc2c(c1)OCO2`, the outcome was inactive.

Turning to `CC(=O)Oc1ccccc1C(=O)O`, the AC50 is 3.25 µM (active).

Turning to `Cc1oc(-c2ccccc2)nc1CCOc1cccc2c1ccn2CCC(=O)O`, the AC50 was 5.34 µM (active).

As to `NCC1(Cc2noc(=O)[nH]2)CCCCC1`, the outcome was inactive.

On to `O=C(OCCCCCOC(=O)c1ccccc1)c1ccccc1`, for which the outcome was inactive.

Regarding `CCCCC(CC)COC(=O)CC(C(=O)OCC(CC)CCCC)S(=O)(=O)O` (stereo not given), the result was inactive.

For `Cc1ccc2ncccc2c1`, the result was inactive.

Turning to `Cc1c(C(=O)O)c(O)cc2c1C(=O)c1c(O)c([C@@H]3O[C@H](CO)[C@@H](O)[C@H](O)[C@H]3O)c(O)c(O)c1C2=O`, the result was inactive.

Consider `CC(=O)OCCOCCOCCOC(C)=O`, for which the result was inactive.

With `Oc1ccc2c(c1)OC[C@@H](N1CCC(O)(c3ccc(F)cc3)CC1)[C@H]2O`, the result was inactive.

For `NC(=O)Cn1c(=O)cc(CCN2CCN(c3nccc4sccc34)CC2)c2ccc(F)cc21`, the outcome was inactive.

As to `Cc1cccc(C)c1O`, the concentration at half-maximal activity (AC50) is 4.8 µM (active).

As for `COc1cc(C=O)ccc1O`, the outcome was inactive.

Take `CCCCCCOCCO`: the result was inactive.

On to `Cc1cccc([N+](=O)[O-])c1C`, for which the result was inactive.

For `CCNc1cccc(C)c1`, the result was inactive.

For `CC1=C(/C=C/C(C)=C/C=C/C(C)=C/CO)C(C)(C)CCC1`, the AC50 is 0.574 µM (active).

In the case of `COC(=O)c1ccc(O)cc1`, the AC50 was 1.34 µM (active).

Consider `Cc1cc(=O)[nH]c(=S)[nH]1`, for which the result was inactive.

Consider `O=c1[nH]cc(F)c(=O)[nH]1`, for which the outcome was inactive.

`CC(=O)OC/C=C(\C)CCC=C(C)C`: the result was inactive.

Take `C=CCOC(=O)c1ccccc1C(=O)OCC=C`: the result was inactive.
